# Measured values: PubChem BioAssay (NCATS)
# Inconclusive results are not listed. Values without a mark were called inactive. Active and inactive are the calls of the source. The call rests on the fitted dose curve; in most records, active means well fitted curve in the direction sought with a large enough effect; inconclusive means small, poorly fitted or top-dose-only effect, or another doubt; inactive means no such curve, though single readings can be large or run the other way.
# Assay: qHTS Assay for Identifying Gametocytocidal Compounds (AID 743244);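 on max response: actives lower the fluorescent signal which means gametocytes are killed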
# Conditions: P. falciparum 3D7 stage III-V gametocytes, alamarBlue, 72 h; max response: hits give low values
# Summary of the method: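 Late gametocytes (III–V), P. falciparum 3D7; 72 h drug, then 24 h alamarBlue; resazurin reduction read by fluorescence.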
# On the % scale 0 is the no-effect control and ±100 the full control effect; potency means the concentration at half of the fitted maximal effect.
SMILES,max response [%],Potency
COP(=S)(OC)Oc1ccc(S(=O)(=O)N(C)C)cc1,17.5,–
COC(=O)C(Cl)C(=O)OC,-5.17,–
O=C(O)/C=C\C(=O)O,2.8,–
CC(=O)N1CCN(c2ccc(OC[C@H]3CO[C@](Cn4ccnc4)(c4ccc(Cl)cc4Cl)O3)cc2)CC1,0.452,–
Clc1ccc(C(c2ccc(Cl)cc2)C(Cl)(Cl)Cl)cc1,0.742,–
COP(=S)(OC)SCN1C(=O)c2ccccc2C1=O,-4.68,–
CC(C)c1c(CN(C)C(C)Cc2ccccc2)n(C)n(-c2ccccc2)c1=O (stereo unspecified),12.8,–
COC(=O)[C@@H](N)CCCN/C(N)=N/[N+](=O)[O-],-0.272,–
CN=C1CN(O)C(c2ccccc2)=c2cc(Cl)ccc2=N1,7.17,–
CCN(CC)C(=O)[C@@H]1C=C2c3cccc4[nH]cc(c34)C[C@H]2N(C)C1,–,63.1 µM (active)
O=C1c2ccccc2C(=O)C1C(=O)C(c1ccccc1)c1ccccc1,4.31,–
Nc1nc(N)nc(NC2CC2)n1,-8.01,–
O=C1c2ccccc2C(=O)c2ccccc21,-6.63,–
CN1C[C@H](C(=O)N[C@]2(C)O[C@@]3(O)[C@@H]4CCCN4C(=O)[C@H](Cc4ccccc4)N3C2=O)C=C2c3cccc4[nH]cc(c34)C[C@H]21,–,8.91 µM (active)
c1ccc(CN2CCNCC2)cc1,8.43,–
CCC1(c2ccccc2)C(=O)N(COC)C(=O)N(COC)C1=O,-2.08,–
